S2 tox – Viability Counterscreen for Primary qHTS for Inhibitors of ATXN expression; 0.49% of 400,000 active; Potency, µM (series often up to 56.7 µM), most hits filed as cytotoxic; AID 651635, 2014; S2 cells (HEK-293 line with an ATXN2-luciferase reporter) viability, CellTiter-Fluor protease fluorescence, 24 h; note: nearly all actives have a fitted effect of over 40% in size
TGFb inhibitor – qHTS for Inhibitors of TGF-b | HepG2 CAGA-GFP TGF-b/SMAD3 reporter, GFP fluorescence, 18 h; TGF-beta stimulated, 500 pg/mL final | Potency, µM (top dose mostly 46.1 µM), inactives show at the top dose activity, negative = inhibition, usual class: inhibitors | 1.2% of 410,000 active | AID 588855, 2011; note: % is set by controls: 0 for no effect and ±100 for the full control effect; nearly all actives have a fitted effect of over 65% in size
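Per well, imaged GFP fluorescence of HEPG2 CAGA-GFP cells gives the signal; cells get compound, then TGF-beta (500 pg/mL final), 18 h at 37 degrees C; %Activity versus -TGF-beta and +DMSO controls.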
Nrf2 block – Nrf2 qHTS screen for inhibitors. AID 504444, 2011. Potency, µM (top dose mostly 46 µM), for the others: top-dose activity change, negative = inhibition, most hits filed as inhibitors. A549 ARE-Fluc reporter, luciferase luminescence, 18-24 h. 2.1% of 360,000 active; note: % is set by controls: 0 for no effect and ±100 for the full control effect; nearly all actives have a fitted effect of over 60% in size
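Reporter: ARE-Fluc in A549. Exposure: 18-24 h, 37 °C, 5% CO2, 5% FBS OPTI-MEM. Readouts: fluorescent cytotoxicity (CellTiter-Fluor), then luminescent Nrf2 signal after BugLite.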
HepG2 tox – qHTS for Inhibitors of TGF-b: Cytotox Counterscreen; HepG2 CAGA-GFP viability, ATP luminescence, 18 h; Potency, µM (doses to about 46.1 µM), for inactives: top-dose activity change, negative = cytotoxicity, most hits filed as cytotoxic; 0.76% of 410,000 active
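CellTiter-Glo luminescence gave cytotoxicity after 18 hours at 37 degrees C. The cells were HepG2 CAGA-GFP in 1% FBS DMEM, stimulated with 500 pg/mL TGF-beta after compound addition. %Activity was normalised to no-cell wells (complete cell-killing) and DMSO (no toxicity), and curves were fitted and classified.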
A549 tox-1 – Nrf2 qHTS screen for inhibitors: counterscreen for cytotoxicity; A549 ARE-Fluc cells, CellTiter-Fluor viability, 18-24 h; Potency, µM (highest dose often 46 µM), for inactives: at the highest dose activity change, negative = cytotoxicity, most hits filed as inhibitors; 0.16% of 390,000 active; AID 504648, 2011; note: % is set by controls: 0 for no effect and ±100 for the full control effect
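Cytotoxicity counterscreen: CellTiter-Fluor fluorescence was measured in A549 ARE_Fluc cells after 18-24 h of compound exposure in a concentration series. The subsequent BugLite luminescent read reports ARE-luciferase activity.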
ATXN2 expr inh – Primary qHTS for Inhibitors of ATXN expression. Potency, µM (doses to about 57 µM), without a hit: top-dose activity change, negative = inhibition, actives largely listed as inhibitors. AID 1745845, 2022. 0.72% of 360,000 active. HEK-293 ATXN2-luciferase reporter, luminescence, 24 h; note: % is set by controls: 0 for no effect and ±100 for the full control effect; nearly all actives have a fitted effect of over 55% in size
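qHTS (up to 57 uM final) was run with 24 h compound exposure of reporter cells at 37 °C. Each well was multiplexed: SteadyGlo luminescence measured ATXN2-luciferase expression after a fluorogenic Gly-Phe-AFC viability readout (25 uM final).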
FLuc counter 3 – Nrf2 qHTS screen for inhibitors: Purified Fluc Biochemical Counterscreen for Hit Validation; shares compounds with Nrf2 block; purified firefly luciferase, luminescence inhibition; Potency, µM (series often up to 57.5 µM), inactives show at the top dose activity change, negative = inhibition, most hits filed as inhibitors; 4% of 1,400 active; note: % is set by controls: 0 for no effect and ±100 for the full control effect; nearly all actives have a fitted effect of over 65% in size
Target sequence (P08659 whole entry, looked up): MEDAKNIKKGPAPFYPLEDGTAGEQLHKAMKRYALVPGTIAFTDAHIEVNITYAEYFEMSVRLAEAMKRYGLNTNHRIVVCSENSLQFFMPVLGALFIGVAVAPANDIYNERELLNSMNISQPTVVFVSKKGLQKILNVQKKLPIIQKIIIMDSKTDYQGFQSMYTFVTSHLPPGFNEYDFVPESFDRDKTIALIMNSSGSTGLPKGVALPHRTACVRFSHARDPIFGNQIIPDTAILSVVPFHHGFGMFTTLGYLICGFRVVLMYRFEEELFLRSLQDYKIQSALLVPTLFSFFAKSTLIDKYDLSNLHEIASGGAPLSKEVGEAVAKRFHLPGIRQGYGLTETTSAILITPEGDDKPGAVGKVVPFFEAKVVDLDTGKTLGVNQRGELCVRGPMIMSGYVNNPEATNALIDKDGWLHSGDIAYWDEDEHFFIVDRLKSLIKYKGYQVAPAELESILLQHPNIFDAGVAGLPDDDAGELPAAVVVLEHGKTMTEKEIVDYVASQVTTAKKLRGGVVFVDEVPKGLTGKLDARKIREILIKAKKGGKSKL
A549 tox-2 – Nrf2 qHTS screen for inhibitors: A549 ARE-Fluc Cytotoxicity Counterscreen for Hit Validation. shares compounds with Nrf2 block. Potency, µM (doses to about 46.1 µM), for the others: top-dose activity change, negative = cytotoxicity, most hits filed as inhibitors. 2% of 1,400 active. A549 ARE-Fluc cells, cytotoxicity counterscreen;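 note: cells exposed to compounds for 18 to 24 hours; % is set by controls: 0 for no effect and ±100 for the full control effect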
ARE-Fluc inh – Nrf2 qHTS screen for inhibitors: Nrf2 A549 ARE-Fluc Confirmation Assay for Hit Validation. AID 720524, 2013. 74% of 1,400 active. Potency, µM (highest dose often 46.1 µM), without a hit: at the top dose activity change, negative = inhibition, hits mostly inhibitors. A549 ARE-firefly luciferase reporter, luminescence. shares compounds with Nrf2 block; note: % is set by controls: 0 for no effect and ±100 for the full control effect; nearly all actives have a fitted effect of over 65% in size
An asterisk follows results filed as active. Only some compounds are listed: those with a hit (about 3.8% of all), similar ones and a draw of the others. Calls come from the whole dose curve; as a rule, active = well fitted curve in the direction sought with a large enough effect; inconclusive = small, poorly fitted or top-dose-only effect, or another doubt; inactive = no such curve, though single readings can be large; an effect the other way counts as inactive or inconclusive. Potency is the fitted concentration of half-maximal effect.

`COc1ccc(-c2cc3nccc(-c4cc(Cl)c(C)cc4O)n3n2)cc1` gave S2 tox inactive, TGFb inhibitor -35.7%, Nrf2 block -8.5%, HepG2 tox -5.2%, A549 tox-1 -5.3% and ATXN2 expr inh 11.5%.
For Cc1ccc(S(=O)(=O)NCc2ccc(C(=O)N3CCN(c4ccc([N+](=O)[O-])cc4)CC3)cc2)cc1 the results were S2 tox inconclusive, TGFb inhibitor -24.8%, Nrf2 block 5.17µM*, HepG2 tox -14.0%, A549 tox-1 inconclusive, FLuc counter 3 -1.4%, A549 tox-2 -20.8% and ARE-Fluc inh 5.8µM*.
O=C(c1cccc(S(=O)(=O)N2CCN(c3ccc(F)cc3)CC2)c1)N1CCCC(C(F)(F)F)C1 (centres undefined) was read as S2 tox inactive, TGFb inhibitor inconclusive, Nrf2 block 4.61µM*, HepG2 tox -17.2%, A549 tox-1 -19.0%, ATXN2 expr inh inconclusive, FLuc counter 3 1.2%, A549 tox-2 -8.0% and ARE-Fluc inh 5.17µM*.
For CSc1ccccc1C(=O)Nc1nc2ccccc2[nH]1 the results were S2 tox inactive, TGFb inhibitor -2.3%, Nrf2 block inconclusive, HepG2 tox -40.6%, A549 tox-1 0.3% and ATXN2 expr inh 51.8%.
Screening Oc1ccc(CCc2c(F)cccc2F)c2cccnc12 returned Nrf2 block inconclusive and A549 tox-1 -3.8%.
Screening Cc1nc2ccc(NC(=O)c3cc(S(=O)(=O)N(C)c4ccccc4)ccc3Cl)cc2s1 returned S2 tox inactive, TGFb inhibitor -18.6%, Nrf2 block 5.17µM*, HepG2 tox -6.2%, A549 tox-1 -8.5%, ATXN2 expr inh -16.3%, FLuc counter 3 -0.1%, A549 tox-2 2.5% and ARE-Fluc inh inconclusive.
For CCOc1ccc(C(c2c(O)cc(C)n(Cc3ccco3)c2=O)N2CCCCC2)cc1 (centres undefined) the results were TGFb inhibitor 14.1%, HepG2 tox -0.7% and A549 tox-1 -9.8%.
Screening CC(C)(C)n1ncc2c(=O)n(Cc3ccccc3)cnc21 returned TGFb inhibitor -15.4% and HepG2 tox -19.1%.

Screening data from PubChem.
